Screening data deposited in PubChem BioAssay by several laboratories.
CYP2C19 inhib = blockers of cytochrome P450 2C19 activity – biochemical, luminescence, ADME assay, primary screen; CYP2C19 Supersomes, luciferin-H EGE luminescence, 30 min; inhibition, % at 5 µM; 96,000 compounds, 21% hits; AID 778, 2007;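 active = CYP2C19 inhibition above a set limit at 5 µM in the primary screen, cut at about 50% in these data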;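 note: plate controls were negative control wells for no effect and 2.5 mM tranylcypromine positive control for full effect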
CYP2C9 act = human CYP2C9 activators, primary screen, biochemical, luminescence. 96,000 compounds, 1.4% hits. Cytochrome P450 2C9 (Homo sapiens), P11712. AID 1024, 2008. activation factor at 5 µM. recombinant CYP2C9, luciferin-H conversion; hits give high values; factor 1 = untreated enzyme, 0 = blocked;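 active = activation factor of 2 or more for CYP2C9 at a 5 µM dose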;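 note: 0 = sulfaphenazole-blocked wells and 1 = vehicle-only wells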
Target sequence (P11712 whole entry, looked up): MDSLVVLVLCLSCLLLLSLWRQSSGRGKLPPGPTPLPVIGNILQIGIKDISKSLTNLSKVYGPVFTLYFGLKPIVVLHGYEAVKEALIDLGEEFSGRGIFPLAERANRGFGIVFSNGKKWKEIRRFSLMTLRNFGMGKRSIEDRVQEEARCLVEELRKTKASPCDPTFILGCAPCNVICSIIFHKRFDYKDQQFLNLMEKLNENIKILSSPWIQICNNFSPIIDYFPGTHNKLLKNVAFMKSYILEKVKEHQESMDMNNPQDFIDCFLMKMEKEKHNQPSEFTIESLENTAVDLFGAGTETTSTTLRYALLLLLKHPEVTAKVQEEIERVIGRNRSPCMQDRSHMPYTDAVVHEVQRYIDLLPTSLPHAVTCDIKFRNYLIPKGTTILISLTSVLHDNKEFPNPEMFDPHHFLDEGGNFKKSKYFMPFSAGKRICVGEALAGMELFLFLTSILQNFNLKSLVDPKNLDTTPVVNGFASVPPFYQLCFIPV
CYP2C9 inh = blockers of cytochrome P450 2C9 activity – biochemical, luminescence, ADME assay, primary screen. CYP2C9 Supersomes, luciferin-H conversion. inhibition, % at 5 µM. 96,000 compounds, 20% hits;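 active = blocking of liver enzyme CYP2C9 beyond about 50% at 5 µM, limit read from the data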
CYP2C19 act = human CYP2C19 activators, primary screen, biochemical, luminescence; Cytochrome P450 2C19 (Homo sapiens), P33261; recombinant CYP2C19, luciferin-H EGE luminescence; hits give high values; 0 = fully inhibited enzyme, 1 = untreated enzyme; activation factor at 5 µM; 96,000 tested, under 10 active; AID 1025, 2008;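 active = activation factor of at least 2 at 5 µM in the primary screen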;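 note: 0 = wells with 2.5 mM tranylcypromine and 1 = vehicle-only wells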
Cav3 T inh = Cav3.2 calcium influx blockers – cell-based, Fluo-4 calcium fluorescence, FDSS, MLSMR library, primary screen. 100,000 compounds, 4% hits. Cav3.2-expressing cells; hits give low values. AID 449739, 2010. Voltage-dependent T-type calcium channel subunit alpha-1H (Homo sapiens), O95180. B-score at 10 µM;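 active = single-dose well whose peak fluorescence ratio is a statistical outlier from its plate by either plate-standardised score or position-corrected B-score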
* = called active by the depositor; . = no result given. Rows were chosen to be rich in hits. Some 27% of all compounds tested hit in one or more screens of this group.

SMILES | CYP2C19 inhib | CYP2C9 act | CYP2C9 inh | CYP2C19 act | Cav3 T inh
COc1cccc(/C=N/NC(=O)CSc2nnc(C)n2-c2ccccc2)c1O | -4.6 | 1.1 | -5.2 | 1 | .
COc1ccc(-n2c(Cc3cccn3C)nnc2SCC(=O)Nc2cccc(C)c2C)cc1 | 18.3 | 0.7 | 26.6 | 0.8 | -4.03*
CCOC(=O)C1=C(N)N(c2ccc(N3CCCCC3)cc2)C(=O)C1 | 39.1 | 1.5 | -46.7 | 0.6 | 0.799
N/C(Cc1cccs1)=N\OC(=O)COc1ccccc1 | 20.7 | 0.9 | 7.0 | 0.8 | -0.0109
CCOc1ccc(S(=O)(=O)Nc2ccccc2C(=O)Nc2ccccc2N2CCOCC2)cc1 | 84.5* | 0.3 | 68.9* | 0.2 | -1.65
CCOC(=O)CC(=O)CSc1[nH]c(=O)cc(C)c1C#N | 14.2 | 0.7 | 25.7 | 0.9 | -0.473
COC(=O)Cc1[nH]nc2c1C1(C(=O)N(Cc3ccccc3)c3ccccc31)C(C#N)=C(N)O2 (stereo not drawn) | 64.5* | 0.4 | 60.8* | 0.4 | 0.501
CCc1nc(Nc2ccncc2)c2oc3ccccc3c2n1 | 1.7 | 1 | 0.0 | 1 | -0.325
CCC1CC2CC(NC(C)=O)C1C2 (stereo not drawn) | -5.6 | 1.1 | -7.7 | 1.1 | -0.0598
COc1ccc(/C=N/Nc2nc3ccccc3o2)cc1O | 50.8* | 0.5 | 52.4* | 0.5 | -0.455
Clc1ccc2nc(CN3CCCc4ccccc43)cn2c1 | 87.8* | 0.1 | 92.7* | 0.1 | -2.44
CCC(c1nnnn1C(C)(C)CC)N(CCN1CCOCC1)Cc1cc2cc(C)ccc2[nH]c1=O (stereo not drawn) | 81.9* | 0.9 | 6.5 | 0.2 | .
Cn1c(-c2ccccc2)cc(=O)c2ccccc21 | 23.0 | 1 | 2.9 | 0.8 | 0.0307
O=C(O)c1ccc(COc2ccc(/C=N/NC(=O)c3cccs3)cc2)cc1 | -2.4 | 0.9 | 7.8 | 1 | .
Cc1nc(SCC(=O)N2CCC(C(N)=O)CC2)n[nH]1 | 12.9 | 1 | -1.3 | 0.9 | -0.0311
Cc1sc(NC(=O)CSc2nnc(-c3ccccc3)o2)c(C#N)c1C | 41.6 | 0.6 | 37.5 | 0.6 | 3.23
CC1(C)N(O)CC(c2cccs2)=[N+]1[O-] | -4.5 | 1.1 | -6.7 | 1 | -0.369
NCc1ccc(-c2nc3ccccc3o2)cc1 | 98.0* | 0.3 | 70.0* | 0 | .
Oc1ccc(-c2[nH]ncc2-c2cccc3cccnc23)c(O)c1 | 54.5* | 0.5 | 53.1* | 0.5 | -1.27
CCc1nnc(NC(=O)CSc2nnc(-c3ccco3)n2CC)s1 | 38.6 | 0.4 | 64.9* | 0.6 | -0.236
Cc1ccc(-c2ccc(=O)n(CC(=O)N3CCN(c4cc(Cl)ccc4C)CC3)n2)cc1 | 9.4 | 1 | -1.9 | 0.9 | -1.9
N#Cc1nc(-c2cccc3ccccc23)oc1N1CCCCC1 | -6.4 | 1.1 | -5.4 | 1.1 | .
O=C(c1ccccc1)N1CCC(O)(c2ccc3c(c2)OCO3)CC1 | . | . | . | . | -0.0433
CCc1cc2c(=O)n(-c3ccc(Br)cc3)cnc2s1 | 5.9 | 0.8 | 17.3 | 0.9 | -1.14
c1ccc2c(c1)OCC(c1nnc3sc(-c4ccc5c(c4)OCO5)nn13)O2 (stereo not drawn) | 65.3* | 0.2 | 83.7* | 0.3 | -3.44
SMILES | CYP2C19 inhib | CYP2C9 act | CYP2C9 inh | CYP2C19 act | Cav3 T inh
Cc1nc2ccccc2c(=O)n1/N=C/c1c(O)ccc2oc3c(c12)CCCC3 | 13.0 | 0.2 | 77.1* | 0.9 | .
CCc1c(C(=O)NNC(=S)NCCc2ccccc2)csc1C | . | . | . | . | -2.79
Clc1ccc(CSCCc2ccncc2)cc1 | 100.4* | 0 | 100.0* | 0 | .
Nc1nncn1C(=O)CCCOc1ccc(Cl)cc1Cl | 64.6* | 0.9 | 6.2 | 0.4 | 0.9
CCOC(=O)c1ccc(NC(=O)C2CC2)cc1 | 78.7* | 0.7 | 34.6 | 0.2 | 0.467
CSC1=C(C#N)C(CC(C)C)C(C(C)=O)=C(C)N1 (stereo not drawn) | 81.5* | 0.5 | 48.8 | 0.2 | 0.12
CCOC(=O)C1=C(CC)Nc2ccccc2N=C1NC(=O)Cn1cnc2ccccc2c1=O | 1.1 | 0.9 | 13.8 | 1 | 1.04
Cn1c(NCc2cccs2)nc2ccccc21 | 52.5* | 1 | 3.4 | 0.5 | 0.508
Cn1c(N)c(C(=O)NCc2ccccc2Cl)sc1=S | 33.6 | 0.5 | 47.8 | 0.7 | 1.4
COc1ccc(C(C)=O)cc1COC(=O)Cc1n[nH]c(=O)c2ccccc12 | 41.6 | 0.6 | 43.5 | 0.6 | 0.581
CCc1cc2cccc(C)c2nc1SCC(=O)N1CCN(C(=O)c2ccco2)CC1 | 41.7 | 0.4 | 57.2* | 0.6 | .
C=CCOc1cccc(C2C(C(=O)c3ccc(C)o3)=C(O)C(=O)N2CCN(C)C)c1 (stereo not drawn) | -4.5 | 1.1 | -6.9 | 1 | 0.637
NC(=O)C1CCN(Cc2nc(-c3ccccc3)no2)CC1 | 4.9 | 0.9 | 7.3 | 1 | 0.962
Cc1nc2ccccc2n2c(O)c(CC(=O)O)cc12 | 6.2 | 1 | 2.6 | 0.9 | -6.29*
Cc1cc(Cl)ccc1OCCCC(=O)N1CCN(C(=O)c2ccco2)CC1 | 64.6* | 0.7 | 27.3 | 0.4 | -1.76
O=C(NCc1cccnc1)C1CC(=O)N(CCc2ccccc2)C1 (stereo not drawn) | 79.7* | 1 | 1.0 | 0.2 | -0.658
CC(=O)c1ccc(N2CCN(C(=O)c3ccc(NC(=O)C4CCCO4)cc3)CC2)cc1 (stereo not drawn) | 18.6 | 0.8 | 15.6 | 0.8 | -0.0911
CCn1c(COc2ccccc2)nc2ccccc21 | . | . | . | . | -0.0085
O=C(CCSc1nc(-c2ccco2)cc(C(F)(F)F)n1)NCCc1ccccc1 | 38.9 | 0.5 | 50.6* | 0.6 | -1.79
O=C(NCc1ccc(Cl)cc1)C(=O)NCC1OCCN1S(=O)(=O)c1ccc2c(c1)OCCO2 (stereo not drawn) | . | . | . | . | -5.09*
CCOC(=O)Cn1c(=O)oc2cc(S(=O)(=O)Nc3ccc(N(CC)CC)cc3C)ccc21 | 66.7* | 0.4 | 61.2* | 0.3 | -2.65
Cn1c2ccccc2c2c(C(=O)N3CCN(c4ccccn4)CC3)cn(C3CCCC3)c(=O)c21 | 69.3* | 0.1 | 94.1* | 0.3 | -3.19
O=S(=O)(Nc1ncn[nH]1)c1ccc2ccccc2c1 | -11.6 | 1 | -4.2 | 1.1 | 0.825
CCOC(=O)C1=C(C)NC(=O)C(C(N)=O)C1c1ccccc1 (stereo not drawn) | 8.1 | 0.9 | 11.0 | 0.9 | -0.00674
CC1(C(=O)N2CC3(CC(c4cccc([N+](=O)[O-])c4)=NO3)C[C@H]2C(=O)NCC(N)=O)CC1 (stereo partly drawn) | 4.8 | 1.1 | -15.0 | 1 | -0.147
Cc1cc(C)nc(N(C#N)Cc2ccc(Br)cc2)n1 | 67.8* | 0.9 | 5.8 | 0.3 | -1.91
S=C(Nc1ccc2c(c1)OCO2)NC1CCN(Cc2ccccc2)CC1 | 17.7 | 0.9 | 5.3 | 0.8 | 0.0551
Cc1ccc(S(=O)c2ccc(C)cc2)cc1 | 31.6 | 1 | 1.7 | 0.7 | 0.0186
Cc1cc(C)cc(Oc2ccccc2/C=C\C(=O)O)c1 | -4.2 | 1.1 | -9.1 | 1 | -0.88
